Measured values: PubChem BioAssay (NCI)
This is part of a sample that, as a whole, favours compounds with a hit. Of some 83,000 tested, about 20% had one in any assay.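 Single-concentration screen, 48 h exposure, 96-well plates. Endpoint: percent growth. Below 10 = active.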 Unmarked numbers belong to inactive results. Calls of active or inactive are those of the source.

Legend:
Assay in all cases: NCI-60 one-dose screen, 48 h (100 = growth as untreated, 0 = no growth, -100 = all killed)
Settings in all cases: 10 µM unless noted
DU-145 prostate = test system: DU-145 prostate
MALME-3M melanoma = test system: MALME-3M melanoma
MDA-MB-231 breast = test system: MDA-MB-231 breast
RXF 393 renal = test system: RXF 393 renal
SF-268 CNS = test system: SF-268 CNS
SF-295 CNS = test system: SF-295 CNS
SF-539 CNS = test system: SF-539 CNS
UACC-257 melanoma = test system: UACC-257 melanoma
M14 melanoma = test system: M14 melanoma
HCT-15 colon = test system: HCT-15 colon
HT29 colon = test system: HT29 colon
SNB-19 CNS = test system: SNB-19 CNS
U251 CNS = test system: U251 CNS
PC-3 prostate = test system: PC-3 prostate
SK-MEL-5 melanoma = test system: SK-MEL-5 melanoma
UACC-62 melanoma = test system: UACC-62 melanoma
LOX IMVI melanoma = test system: LOX IMVI melanoma
SK-MEL-28 melanoma = test system: SK-MEL-28 melanoma
SNB-75 CNS = test system: SNB-75 CNS

Structure (SMILES) | growth (DU-145 prostate) | growth (MALME-3M melanoma) | growth (MDA-MB-231 breast) | growth (RXF 393 renal) | growth (SF-268 CNS) | growth (SF-295 CNS) | growth (SF-539 CNS) | growth (UACC-257 melanoma) | growth (M14 melanoma) | growth (HCT-15 colon) | growth (HT29 colon) | growth (SNB-19 CNS) | growth (U251 CNS) | growth (PC-3 prostate) | growth (SK-MEL-5 melanoma) | growth (UACC-62 melanoma) | growth (LOX IMVI melanoma) | growth (SK-MEL-28 melanoma) | growth (SNB-75 CNS)
COC(=O)CCC1=C(C)c2cc3[n-]c(cc4nc(cc5[n-]c(cc1n2)c(CCC(=O)OC)c5C)C=C4C)cc3C.[Cd+2] | 9.35% (active) | 20.5% | 34.9% | 65.7% | 11.6% | 61.9% | 62.2% | 78.7% | 57.9% | 35.5% | 28.8% | 73.9% | 61% | 33.9% | -7.46% (active) | 24.1% | 44.3% | 68.8% | –
Cc1sc2c(c1C)C(c1ccc(Cl)cc1)=N[C@@H](CC(=O)OC(C)(C)C)c1nnc(C)n1-2 | 57% | 57% | 42.8% | – | 51% | 37.6% | 37.5% | 58.1% | 43% | 12.9% | 18% | 45.4% | 52.4% | 53.3% | 21.1% | 26.9% | 7.81% (active) | 38.4% | 18.6%
COc1cc(/C=N/C2=C(C#N)C(c3ccco3)c3c(c4cc(C)ccc4oc3=O)O2)cc(OC)c1OC (stereo not given) | 107% | 97.2% | 95.6% | – | 95.2% | 92.2% | 90.8% | 94.2% | 93.4% | 91.8% | 109% | 98.2% | 96.6% | 89.9% | 93.5% | 55.6% | 88.5% | 81.7% | 82.7%
CCc1ccccc1[C@@H]1C[C@]2(C)CCO[C@@H]2OO1 | 105% | 110% | 103% | 112% | 98.3% | 101% | 111% | 96.7% | 104% | 107% | 98.4% | 93.6% | 99.2% | 100% | 102% | 99.9% | 99.9% | 110% | 84.7%
O=C(N/N=C\c1ccc(N(CCCl)CCCl)cc1)c1cccc([N+](=O)[O-])c1 | 85.9% | 100% | 89.2% | 98.5% | 76.7% | 88.4% | 81% | 92.7% | 110% | 98.7% | – | 77.3% | 73.9% | 89.1% | 93.9% | 77.9% | 83.4% | 108% | 60%
NC(=Nc1ccccc1)N[N+](=O)[O-] | 111% | 103% | 115% | 95.2% | 102% | 113% | – | 112% | 99.9% | 105% | 100% | 96.9% | 111% | 94.2% | 103% | 94% | 103% | 105% | 87.5%
O=P(N1CC1)(N1CC1)N1CCc2ccccc21 | 112% | 109% | 104% | 109% | 103% | – | 105% | 110% | 104% | 115% | 104% | 102% | 95.5% | 88.6% | 109% | 92.8% | 93.3% | 115% | 91.1%
COc1cc([N+](=O)[O-])c2nc(C)ccc2c1[N+](=O)[O-] | 84.9% | 88% | 94.4% | 88.2% | 98% | 132% | 118% | 101% | 92.5% | 92.9% | – | 95.2% | 90% | 93.9% | 93.6% | 86.7% | 71.5% | 103% | 109%
